# An excerpt weighted towards active compounds, which were near 10% of everything screened.
# GPT2 inh: GPT2 alanine aminotransferase inhibition; Q8TD30; Recombinant GPT2, coupled pyruvate oxidase/HRP Amplex Red fluorescence; Potency, µM (doses to about 57.7 µM), for the others: top-dose activity change, negative = inhibition, most hits filed as inhibitors; 100,000 tested, 0.25% active; also: nearly all actives have a fitted effect of over 60% in size
#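 Fluorescence of coupled pyruvate oxidase/HRP/Amplex Red system (50uM Amplex, 30 min, dark) reports pyruvate formed by GPT2. Enzyme reaction: 10ng/uL GPT2, 2mM L-alanine, 250uM a-KG, 30 min room temperature, pH 7.5; 50uM AOA control.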
# HEK293 tox: cytotoxic compounds in HEK 293 cells; 94,000 tested, 6.6% active; AID 1345083; Potency, µM (doses to about 115 µM), for the others: at the top dose activity change, negative = cytotoxicity, usual class: inhibitors; HEK 293 viability, ATP luminescence (CellTiter-Glo), 48-72 h; also: nearly all actives have a fitted effect of over 60% in size
#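 250 HEK 293 cells/well; compound by pintool; incubated 48 or 72 hr at 37 degree Celsius; CellTiter-Glo added, 10 min RT, luminescence imaged.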
# 3T3 cytotox: cytotoxic compounds in NIH 3T3 cells; Potency, µM (doses to about 96.7 µM), for the others: at the highest dose activity change, negative = cytotoxicity, hits mostly inhibitors; 94,000 tested, 4.3% active; NIH 3T3 viability, CellTiter-Glo ATP luminescence, 48-72 h; also: nearly all actives have a fitted effect of over 55% in size
#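 ATP-dependent luminescence (CellTiter-Glo) served as the viability signal for NIH 3T3 cells treated with compound for 48 or 72 hr at 37 °C.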
# hNpr1 antagonist: antagonists of human natriuretic peptide receptor Npr1 | P16066 | HEK293 hNpr1 GloSensor cGMP, ANP-stimulated luminescence | Potency, µM (highest dose often 46.3 µM), inactives show at the top dose activity change, negative = inhibition, actives largely listed as inhibitors | 76,000 tested, 1.6% active | AID 1347048; calls by dose curve; also: nearly all actives have a fitted effect of over 60% in size
#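 Compound pre-incubated 30 min at room temperature on GloSensor-loaded HEK293 cells stably carrying hNpr1 and the pGS-40F cGMP biosensor. Stimulation uses hNppA at 0.1 nM final; luminescence is taken at baseline and 20 min post-agonist.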
# Luciferase inh: Photinus pyralis luciferase inhibition; purified P. pyralis luciferase, luminescence, biochemical; Potency, µM (series often up to 115 µM), most hits filed as inhibitors; 76,000 tested, 2.5% active; AID 1347043; also: nearly all actives have a fitted effect of over 65% in size
# Target sequence (P08659 whole entry, looked up): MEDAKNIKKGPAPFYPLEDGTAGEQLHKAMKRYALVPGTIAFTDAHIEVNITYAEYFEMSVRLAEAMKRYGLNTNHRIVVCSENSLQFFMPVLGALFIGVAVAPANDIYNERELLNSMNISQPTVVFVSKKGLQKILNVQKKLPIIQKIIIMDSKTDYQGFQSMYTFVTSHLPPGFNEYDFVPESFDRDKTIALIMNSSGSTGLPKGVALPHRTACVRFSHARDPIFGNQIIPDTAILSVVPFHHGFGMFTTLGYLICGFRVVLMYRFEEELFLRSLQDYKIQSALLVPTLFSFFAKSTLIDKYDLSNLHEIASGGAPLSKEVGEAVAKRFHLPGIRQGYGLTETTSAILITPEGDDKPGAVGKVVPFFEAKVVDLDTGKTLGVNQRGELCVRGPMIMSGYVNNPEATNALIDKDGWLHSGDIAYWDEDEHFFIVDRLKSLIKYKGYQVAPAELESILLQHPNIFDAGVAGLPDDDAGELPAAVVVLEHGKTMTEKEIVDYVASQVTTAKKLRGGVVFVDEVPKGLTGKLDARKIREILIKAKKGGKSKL
#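 Purified P. pyralis luciferase (10nM final) in 50mM Tris acetate pH 7.5, 10mM Mg acetate, 0.01% Tween-20, 0.05% BSA with 10uM D-luciferin and 10uM ATP. Compounds titrated qHTS. Luminescence imaged on CCD.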
# An asterisk follows results filed as active; i = inactive; ? = inconclusive; · = no result shown; ! = not active in a repeat; [ ] = remark or other dose. Unless noted, calls follow the shape of the dose curve; as a rule, active = well fitted curve in the direction sought with a large enough effect; inconclusive = small, poorly fitted or top-dose-only effect, or another doubt; inactive = no such curve, though single readings can be large; an effect the other way counts as inactive or inconclusive. % is scaled to controls: 0 for no effect and ±100 for the full control effect; potency is read from the fitted curve at half-maximal effect.
SMILES,GPT2 inh,HEK293 tox,3T3 cytotox,hNpr1 antagonist,Luciferase inh
COc1ccccc1-c1cccc(C(=O)N2CCN(C(=O)c3ccc(C)cc3)CC2)c1,i,40µM*,?,·,·
CN1CC(=O)N(c2ccccc2)Cc2c1ncnc2N1CCC(O)CC1,?,-19%,-30%,-11%,i
COCCCNC(=O)c1ccc2oc(-c3cccnc3Cl)nc2c1,1%,-28%,-23%,·,·
COc1ccc(-c2nc(-c3c(C)noc3C)cc3c2cc(C)n3CCN(C)C)cc1OC,i,89µM*,?,-16%[70.6 µM],i
Cc1cc2cc(-c3c(C)noc3C)nc(N3CCN(c4ccccn4)CC3)c2o1,?,13µM*,28µM*,-9%[70.6 µM],i
CCN(CCCNC(=O)C1Cn2cccc2C(=O)N1C)c1ccccc1 (stereo not drawn),2%,-2%,-8%,·,·
CCC1Oc2ccc(NC(=O)Cc3ccc(F)cc3)cc2CN(Cc2ccc(Cl)cc2)C1=O (stereo not drawn),4%,?,10µM*,-19%,i
CN(Cc1ccc2nccnc2c1)C(=O)c1ccc(CCC(C)(C)O)cc1,?,?,-27%,-24%,i
O=C(Cc1cccc(C(F)(F)F)c1)N1CCCc2ncc(C(=O)N3CCCC[C@@H]3Cc3ccccc3)cc21,-15%,79µM*,?,-4%,i
Cc1ccc(NC(=O)c2ccc3c(c2)N(C)C2CCCCN2C3=O)cc1 (stereo not drawn),i,?,-26%,0%,40µM*
COC(=O)[C@@H]1Cc2c([nH]c3ccccc23)[C@H]2C[C@@H](NCCc3cnc[nH]3)C[C@@H](c3cccc(Cl)c3)N21,-4%,28µM*,?,0%,i
COc1ccccc1-n1c(=O)c(C(=O)N2CCN(C(=O)Nc3ccc(Cl)cc3)CC2)nc2cccnc21,i,i,-14%,·,·
O=C(c1cccc2[nH]ccc12)N1CCC2(CC1)CC(Cc1ccc(F)cc1)CCO2 (stereo not drawn),4%,?,?,·,·
O=C(Nc1cnc(-c2ccccc2)nc1)c1ccccc1C(F)(F)F,i,?,-2%,-16%,?
CC(=O)Oc1c(-c2ccc(NC(=O)c3ccco3)cc2)c(-c2cccc(C)c2)nn1-c1ccc(F)cc1,25µM*,?,?,-26%,?
O=[S+]1([O-])NCC2(CCCN(Cc3ccc(OC(F)(F)F)cc3)C2)Nc2ccccc21 (stereo not drawn),-13%,?,45µM*,-25%,i
CC(C)N(Cc1cccc(N2CCN(C(=O)c3c(Cl)cccc3Cl)CC2)c1F)[S+](C)(=O)[O-],·,79µM*,?,·,·
CN(Cc1ccccc1)Cc1cc(C[C@@H]2C[C@H](NC(=O)C3CCC3)C2(C)C)no1,?,35µM*,?,?,i
CCc1ccc(NC(=O)c2ccc3c(c2)N(C)C2CCCCN2C3=O)cc1 (stereo not drawn),-5%,?,?,0%,14µM*
CCCN1CCC2(CCN(C(=O)c3ccccc3C)CC2)Oc2ccccc21,3%,?,?,26%,i
CN(C)c1ccc(C(=O)N2CCCC(Cc3noc(-c4ccncc4)n3)C2)cc1 (stereo not drawn),i,?,-28%,-6%,i
O=C(c1ccsc1)N1CC[C@@H]2COCCN(Cc3ccccc3)[C@@H]2C1,i,-8%,-5%,-2%,?
Cc1cc2ncc(C(=O)NCc3cccc(C(F)(F)F)c3)cn2n1,-7%[88.5 µM],?,?,·,·
CC(C)NC[C@H](O)c1ccc(O)c(O)c1,3.5µM*!,·,·,·,·
COc1ccc(-c2noc(-c3nc(C)no3)n2)cc1,i,-2%,3%,4%,i
COc1ccccc1-c1ccc(C(=O)N2CCC(NC(C)=O)CC2)cc1,0%,?,-19%,·,·
Cc1cccc(C)c1-c1nc(C(=O)NCCc2ccc(Cl)cc2)n2ccccc12,i,50µM*,-27%,-5%,i

# Screening results (PubChem)
